Screens: PubChem, several laboratories
Most compounds without a hit are left out; they make up all but 3.1% or so of the library.
MBD2 DNA inh: inhibitors of MBD2 binding to methylated DNA, primary screen, biochemical, TR-FRET, DNA-binding domain, human; Methyl-CpG-binding domain protein 2 (Homo sapiens), Q9UBB5; MBD2 binding to methylated oligonucleotide; inhibition, % at 4.4 µM; 370,000 compounds, 0.31% hits; in the data active = inhibition above about 13%
Neddylation inh: inhibitors of cullin neddylation, primary screen, biochemical, TR-FRET, uHTS, NAE and Ubc12 | NEDD8-conjugating enzyme Ubc12 (Homo sapiens) + NEDD8-activating enzyme E1 regulatory … | 360,000 compounds, 0.58% hits | calls only at 25 µM; in the data active = inhibition above about 36%
LEDGF integ inh: blockers of LEDGF/p75-dependent integrase strand transfer – biochemical, TR-FRET, high throughput, primary screen; 370,000 compounds, 0.64% hits; HIV-1 integrase (with human LEDGF/p75); inhibition, % at 3.7 µM; TR-FRET IN-LEDGF/p75 DNA integration, Eu/Cy5;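 active = inhibition above the screen-wide mean plus 3 SD, cut at about 13% in these data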;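 note: signal is the Cy5 over europium emission ratio at 671 and 618 nm; 0% = plate median of compound wells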
proKLK7 act: proKLK7 zymogen activators, primary screen, biochemical, fluorescence intensity | activation, % at 7 µM | AID 652039, 2013 | 370,000 compounds, 0.9% hits | purified proKLK7, EDANS-DABCYL substrate fluorescence; 100% is mature enzyme control, 0% vehicle | Kallikrein-7 (Homo sapiens), P49862;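 active = activation above the mean of all tested compounds plus 3 SD, computed per campaign excluding outliers beyond control limits, cut at about 13% in these data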
Rin1 Abl inh: inhibitors of Rin1-Abl protein binding, primary screen, biochemical, TR-FRET. 360,000 compounds, 0.4% hits. inhibition, % at 7.35 µM; in the data active = inhibition above about 5%, passing the limit was not always enough
UHRF1 MBD2 ctr: UHRF1 methylated DNA binding inhibitors, primary screen, counter-screen for MBD2 inhibitor project, biochemical, TR-FRET, human UHRF1, single concentration | inhibition, % at 4.4 µM | E3 ubiquitin-protein ligase UHRF1 (Homo sapiens), Q96T88 | UHRF1 binding to methylated oligo | 370,000 compounds, 0.75% hits; in the data active = inhibition above about 21%;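 note: UHRF1 SRA domain binding a hemimethylated CpG hairpin DNA probe; 0% = median of test compound wells and 100% = reference inhibitor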
Active calls of the source: *; i = inactive; / = no result given; + = active, no number.

SMILES | MBD2 DNA inh | Neddylation inh | LEDGF integ inh | proKLK7 act | Rin1 Abl inh | UHRF1 MBD2 ctr
CCC(C)NS(=O)(=O)c1ccc(OCC(=O)NCc2ccco2)cc1 (stereo not drawn) | -1.4 | i | 1.6 | -0.1 | 2.0 | 24.9*
CC1OC(CC(=O)O)CC2=C1C(=O)c1c(O)cccc1C2=O (stereo not drawn) | -7.7 | i | 40.1* | 1.8 | 4.0 | 17.8
O=C1[C@H]2[C@@H](c3ccccc3)N[C@]3(CCCN(Cc4ccc(F)cc4)C3=O)[C@H]2C(=O)N1Cc1ccccc1 | 10.0 | i | -0.1 | 1.0 | -0.6 | 23.4*
Cn1nnc(NC(=O)c2cccc([N+](=O)[O-])c2)n1 | -3.9 | i | 3.1 | -0.5 | -0.2 | 0.3
CN(Cc1ccco1)c1ncnc2ccc(-c3ccoc3)cc12 | 12.8 | + | 20.4* | -12.2 | 2.5 | 22.2*
CCN(CC)CCOC(=O)c1ccc(N/C=C(/C#N)c2nc(-c3ccc(OC)c(OC)c3)cs2)cc1 | 3.1 | + | -2.5 | 6.7 | -13.4 | 2.4
O=C(O)CC1(CC(=O)Nc2ccc3sccc3c2)CCCCC1 | 1.3 | i | -3.3 | 0.0 | -2.5 | 4.2
Cc1ccc(-c2cc(C(=O)N3CCOCC3)c3ccccc3n2)o1 | -1.6 | / | 0.7 | 111.7* | 0.5 | -0.2
CCN1Cc2nnn(Cc3ccccc3)c2-c2ccccc2S1(=O)=O | -2.8 | / | -1.4 | -0.5 | / | -1.9
O=C(O)c1cccc2cc(-c3ccccc3)oc(=O)c12 | -0.1 | / | -3.1 | 0.9 | 2.2 | 1.9
N=c1c(C(=O)NCCN2CCOCC2)cc2c(=O)n3ccccc3nc2n1Cc1ccc(F)cc1 | -5.0 | + | -1.5 | 6.5 | -2.7 | 0.3
CCc1ccc(-c2ccc3nnc(SCC(=O)NCC4CCCO4)n3n2)cc1 (stereo not drawn) | -0.9 | + | 2.4 | 8.1 | -5.0 | -0.5
COc1ccc2[nH]c3c(Cl)ncnc3c2c1 | 12.0 | i | 3.2 | 0.5 | 0.8 | 20.1
COc1ccc(OC)c(NC(=O)C2(C)CCN2C(=O)CC2CC2)c1 (stereo not drawn) | 1.1 | i | 2.7 | -0.3 | 1.5 | 28.2*
C/C(=N\NC(N)=O)c1ccccc1Cl | 0.8 | i | -1.4 | 0.5 | 3.5 | 2.1
Cc1cc(Cl)ccc1OC(C)C(=O)Nc1ccccc1N1CCOCC1 (stereo not drawn) | 11.8 | i | 9.6 | 0.6 | 1.3 | 20.9*
CCc1nc2c(OCC3COc4ccccc4O3)cccn2c1N(C)C(=O)c1ccc(OC)cc1 (stereo not drawn) | 0.5 | i | -0.1 | 1.1 | -2.8 | -1.7
COC1=CC(=O)C[C@@H](C)[C@]12Oc1c(Cl)c(OC)cc(OC)c1C2=O | 3.4 | + | -7.6 | 2.5 | 0.3 | 5.1
O=C(CCNC(=O)C1CCN(S(=O)(=O)c2ccc(F)cc2)CC1)NCc1ccc(Cl)cc1 | 4.1 | i | 1.7 | -0.4 | 1.7 | -0.4
NS(=O)(=O)c1cc(C(=O)NC2CCSc3ccccc32)ccc1Cl (stereo not drawn) | 96.4* | i | 60.5* | 0.1 | 0.6 | 102.3*
CN(Cc1nccs1)C(=O)c1cc(COc2cccc3cnccc23)on1 | -0.6 | + | 0.5 | 9.1 | -2.0 | -0.5
Cc1ccc(S(=O)(=O)NC(C)C(c2cccs2)N2CCOCC2)cc1 (stereo not drawn) | -6.7 | i | 1.8 | 0.2 | 0.8 | 38.9*
O=S1(=O)c2ccc(N3CCN(Cc4ccccc4F)CC3)cc2Oc2ccccc2CN1Cc1cn(Cc2cccc(F)c2)nn1 | 0.3 | / | -5.3 | -0.7 | / | -0.1
Oc1c(C(c2ccccc2)N2CCOCC2)ccc2ccccc12 (stereo not drawn) | -0.2 | + | 2.0 | -17.6 | 0.0 | 0.4
CSc1ccc(C2C(C#N)=C(N)Oc3c2ccc(=O)c2c(C)oc(C)c32)cc1 (stereo not drawn) | -1.6 | i | -2.3 | -1.0 | 1.6 | -3.5
SMILES | MBD2 DNA inh | Neddylation inh | LEDGF integ inh | proKLK7 act | Rin1 Abl inh | UHRF1 MBD2 ctr
O=C(O)c1ccc(N2C(=O)c3cccc4c(C(=O)O)ccc(c34)C2=O)cc1 | 5.8 | i | 3.4 | -0.5 | 6.7 | 24.3*
C#Cc1cccc(OCC(C)CN2CCC(C(O)(c3ccccc3)c3ccccc3)CC2)c1 (stereo not drawn) | 1.6 | / | 3.9 | 0.8 | / | -1.8
Cc1oc2c(c(C)cc3oc(=O)c(CC(=O)NCC(=O)NCC(=O)NCC(C)O)c(C)c32)c1C (stereo not drawn) | -7.7 | / | -5.2 | -20.6 | 1.0 | 65.4*
Cc1c(C(=O)Nc2ccc(S(=O)(=O)NCC3CCCO3)cc2)cccc1[N+](=O)[O-] (stereo not drawn) | -3.1 | i | 1.1 | -0.3 | 0.7 | 20.9*
Cn1c(-c2cccs2)nc2ccccc21 | 5.1 | / | -2.1 | 0.5 | -7.7 | 1.8
Oc1ccc2c(c1)C1CCCC1(N1CCOCC1)O2 (stereo not drawn) | 1.8 | i | 31.1* | 1.3 | 2.6 | 13.9
O=C(CCc1ccccc1)N[C@H]1[C@H](O)CCC[C@]12C(=O)N(Cc1ccccc1)c1ccccc12 | 2.1 | / | 0.7 | -0.5 | / | 2.8
COc1ccccc1N(CC(=O)NC(C)(C)C)S(=O)(=O)c1cccs1 | 0.6 | i | -3.0 | -0.1 | 0.0 | -2.3
CSc1scc2c1-c1nc(SCC(=O)C(C)(C)C)ncc1CC2 | 5.0 | i | -1.5 | -7.0 | -2.2 | 2.5
CN(C)c1cccc(C(=O)OCc2cc(=O)oc3cc(O)ccc23)c1 | 8.3 | / | 5.3 | 4.3 | 1.0 | 24.3*
CCOc1ccccc1C1C(C(=O)Nc2ccccc2OC)=C(C)Nc2nc(CCCO)nn21 (stereo not drawn) | 1.5 | i | -3.8 | 0.3 | -2.0 | 22.2*
CCOc1ccc(-c2ccc3nnc(SCC(=O)NCC4CCCO4)n3n2)cc1 (stereo not drawn) | -1.3 | + | -0.4 | 2.7 | -0.5 | 0.3
CCN(CC)C(=O)C1=C(C)N(Cc2ccc(OC)cc2)C(=O)C(CC(=O)NCCN2CCOCC2)C1 (stereo not drawn) | 8.9 | i | 4.2 | -0.5 | -2.0 | 21.7*
Cn1c(=O)c2[nH]c(Nc3ccccc3)nc2n(C)c1=O | 4.5 | i | -0.2 | 0.8 | 1.1 | 1.7
O=C(CSc1nnc(-c2cccc(Br)c2)o1)N1CCNC1=O | 0.0 | i | 0.2 | 0.4 | -1.2 | -1.4
Cc1c(C(=O)N2CCCCC2)c(S(=O)(=O)N2CCN(c3ccccc3F)CC2)c(C)n1C | 3.0 | i | 2.8 | 0.2 | 1.0 | -1.9
COC(=O)c1ccc(=O)n(CC(=O)c2ccc(Cl)cc2)c1 | 3.2 | i | 0.8 | 0.0 | -0.9 | 26.8*
